According to PubChem BioAssay (NCI):
Values joined by “and” are separate entries in the source; they are usually repeats but may differ in a detail not shown here. Equal entries are not always repeated. This is part of a sample that, as a whole, favours compounds with a hit. Of some 83,000 tested, about 20% had one in any assay.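 Note: values are percent growth. 100 is the growth of untreated cells, values between 100 and 0 indicate rising inhibition; between -100 and 0 indicates cell death.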 Active and inactive are the calls of the source. The calls were made as follows: active = growth percent below 10; inactive = the rest.

Assays:
Experiment in all cases: NCI-60 one-dose screen, 48 h (100 = growth as untreated, 0 = no growth, -100 = all killed)
Conditions in all cases: 10 µM unless noted
NCI-H23 lung = test system: NCI-H23 lung
NCI-H226 lung = test system: NCI-H226 lung
HOP-62 NSCLC = test system: HOP-62 NSCLC
NCI-H460 lung = test system: NCI-H460 lung
HOP-92 NSCLC = test system: HOP-92 NSCLC
A549/ATCC NSCLC = test system: A549/ATCC NSCLC
786-0 renal = test system: 786-0 renal
COLO 205 colon = test system: COLO 205 colon
DU-145 prostate = test system: DU-145 prostate
K-562 leukemia = test system: K-562 leukemia
MALME-3M melanoma = test system: MALME-3M melanoma
MDA-MB-231 breast = test system: MDA-MB-231 breast
RXF 393 renal = test system: RXF 393 renal
SF-268 CNS = test system: SF-268 CNS
SF-295 CNS = test system: SF-295 CNS
SF-539 CNS = test system: SF-539 CNS
UACC-257 melanoma = test system: UACC-257 melanoma
M14 melanoma = test system: M14 melanoma
NCI-H322M lung = test system: NCI-H322M lung
NCI-H522 lung = test system: NCI-H522 lung

Row | SMILES | growth (NCI-H23 lung) | growth (NCI-H226 lung) | growth (HOP-62 NSCLC) | growth (NCI-H460 lung) | growth (HOP-92 NSCLC) | growth (A549/ATCC NSCLC) | growth (786-0 renal) | growth (COLO 205 colon) | growth (DU-145 prostate) | growth (K-562 leukemia) | growth (MALME-3M melanoma) | growth (MDA-MB-231 breast) | growth (RXF 393 renal) | growth (SF-268 CNS) | growth (SF-295 CNS) | growth (SF-539 CNS) | growth (UACC-257 melanoma) | growth (M14 melanoma) | growth (NCI-H322M lung) | growth (NCI-H522 lung)
1 | CC1(C)[C@@H](OC(=O)CCC(=O)O)CC[C@]2(C)[C@H]3C(=O)C=C4[C@@H]5C[C@@](C)(C(=O)O)CC[C@]5(C)CC[C@@]4(C)[C@]3(C)CC[C@@H]12 | 105% (inactive) and -34.8% (active) | 104% (inactive) and -75.4% (active) | 103% (inactive) and -54.9% (active) | 103% (inactive) and -35.3% (active) | 121% (inactive) and -74.4% (active) | 107% (inactive) and -28.4% (active) | 98.4% (inactive) and -66.9% (active) | 113% (inactive) and -3.87% (active) | 101% (inactive) and -1.77% (active) | 92.3% (inactive) and 5.05% (active) | 108% (inactive) and -65.4% (active) | 110% (inactive) and -5.44% (active) | 125% (inactive) and -88.8% (active) | 96.1% (inactive) and -27% (active) | 106% (inactive) and -51.1% (active) | 99.9% (inactive) and -73% (active) | 99.2% (inactive) and -46.5% (active) | 103% (inactive) and -12.8% (active) |  | 
2 | CCN(CC)C(=O)c1cccnc1 |  | 110% (inactive) | 119% (inactive) | 111% (inactive) | 117% (inactive) |  | 99.4% (inactive) | 115% (inactive) | 119% (inactive) |  | 104% (inactive) | 106% (inactive) | 123% (inactive) | 108% (inactive) | 99.8% (inactive) | 99.8% (inactive) | 101% (inactive) | 103% (inactive) | 123% (inactive) | 98.9% (inactive)
3 | c1ccc2c(CC3=NCCN3)cccc2c1 | 96.3% (inactive) and 98.5% (inactive) | 91.4% (inactive) and 100% (inactive) | 112% (inactive) and 98.8% (inactive) | 108% (inactive) and 105% (inactive) |  | 97.6% (inactive) and 93.8% (inactive) | 98.3% (inactive) and 99.9% (inactive) | 113% (inactive) and 112% (inactive) | 123% (inactive) and 114% (inactive) | 115% (inactive) and 107% (inactive) | 104% (inactive) and 113% (inactive) | 105% (inactive) and 109% (inactive) | 105% (inactive) and 102% (inactive) | 114% (inactive) and 109% (inactive) | 94.3% (inactive) and 100% (inactive) | 102% (inactive) and 95.8% (inactive) | 101% (inactive) and 97.1% (inactive) | 97.1% (inactive) and 99.3% (inactive) |  | 103% (inactive) and 90% (inactive)
4 | CNC(=O)c1cccnc1 |  | 107% (inactive) |  | 109% (inactive) | 109% (inactive) | 92.8% (inactive) | 99.6% (inactive) | 121% (inactive) | 116% (inactive) |  | 86.8% (inactive) | 102% (inactive) | 114% (inactive) | 103% (inactive) | 100% (inactive) | 100% (inactive) | 92.4% (inactive) | 104% (inactive) |  | 
5 | Cc1ccc(-c2noc(C)n2)cc1 |  | 93.8% (inactive) | 100% (inactive) | 106% (inactive) | 92.1% (inactive) | 93.6% (inactive) | 102% (inactive) | 113% (inactive) | 115% (inactive) | 96.1% (inactive) | 108% (inactive) | 111% (inactive) | 94.2% (inactive) | 111% (inactive) | 95.2% (inactive) | 98.7% (inactive) | 92.9% (inactive) | 110% (inactive) |  | 
6 | CC(=O)Nc1ccc(O)cc1 | 99.3% (inactive) and 112% (inactive) and 102% (inactive) | 92.9% (inactive) and 106% (inactive) and 112% (inactive) |  | 109% (inactive) and 105% (inactive) and 108% (inactive) | 80.3% (inactive) and 120% (inactive) |  | 99.5% (inactive) and 106% (inactive) and 103% (inactive) | 105% (inactive) and 116% (inactive) and 101% (inactive) | 103% (inactive) and 113% (inactive) and 118% (inactive) | 107% (inactive) and 83.2% (inactive) and 106% (inactive) | 100% (inactive) and 1.98% (active) and 142% (inactive) | 101% (inactive) and 119% (inactive) and 92.4% (inactive) | 108% (inactive) and 129% (inactive) | 100% (inactive) and 106% (inactive) and 105% (inactive) | 89.9% (inactive) and 94.1% (inactive) and 107% (inactive) | 104% (inactive) and 95.4% (inactive) and 103% (inactive) | 98.3% (inactive) and 155% (inactive) and 107% (inactive) | 97.2% (inactive) and 123% (inactive) and 109% (inactive) |  | 94.3% (inactive) and 47% (inactive)
7 | OC(COc1cccc2ccccc12)CN1CCN(c2ccc(Cl)cc2)CC1 (centres undefined) | 84.6% (inactive) and 86.5% (inactive) | 92.4% (inactive) and 111% (inactive) | 96.5% (inactive) and 77.3% (inactive) | 49% (inactive) and 95% (inactive) | 75.1% (inactive) and 77% (inactive) | 71.9% (inactive) and 88.3% (inactive) | 80.9% (inactive) and 89.7% (inactive) | 121% (inactive) | 93.1% (inactive) and 122% (inactive) | 66.3% (inactive) and 85% (inactive) | 109% (inactive) and 106% (inactive) | 83.6% (inactive) and 112% (inactive) | -3.89% (active) and 94.8% (inactive) | 91.1% (inactive) and 103% (inactive) | 70.2% (inactive) and 83.2% (inactive) | 91.3% (inactive) and 102% (inactive) | 114% (inactive) and 95.9% (inactive) | 90.9% (inactive) and 100% (inactive) |  | 109% (inactive) and 85.7% (inactive)
8 | N=C1N=C(N)CS1 |  | 96.9% (inactive) | 107% (inactive) | 103% (inactive) | 99.5% (inactive) | 96.6% (inactive) | 103% (inactive) | 113% (inactive) | 115% (inactive) | 105% (inactive) | 114% (inactive) | 115% (inactive) | 99.4% (inactive) | 107% (inactive) | 96.5% (inactive) | 110% (inactive) | 106% (inactive) | 108% (inactive) |  | 
9 | ClC/C=C/CSc1ncnc2nc[nH]c12 | 101% (inactive) and 102% (inactive) | 98.9% (inactive) and 123% (inactive) | 91.9% (inactive) and 108% (inactive) | 105% (inactive) and 106% (inactive) | 104% (inactive) |  | 106% (inactive) and 102% (inactive) | 109% (inactive) and 116% (inactive) | 110% (inactive) and 116% (inactive) | 82.1% (inactive) and 73.3% (inactive) | 116% (inactive) and 95.9% (inactive) | 109% (inactive) and 96.3% (inactive) | 109% (inactive) and 141% (inactive) | 103% (inactive) and 119% (inactive) | 101% (inactive) and 117% (inactive) | 101% (inactive) and 103% (inactive) | 118% (inactive) and 104% (inactive) | 104% (inactive) and 103% (inactive) |  | 102% (inactive) and 77.3% (inactive)
10 | COc1ccc2ccccc2c1/C=N/N1CCCCC1 | 97.2% (inactive) | 102% (inactive) | 101% (inactive) | 109% (inactive) | 67.8% (inactive) | 95.7% (inactive) | 96.1% (inactive) | 102% (inactive) | 108% (inactive) | 91.5% (inactive) |  | 99.4% (inactive) | 100% (inactive) |  | 96.4% (inactive) | 89.5% (inactive) | 99.7% (inactive) | 108% (inactive) |  | 86.9% (inactive)
11 | O=C1c2c(O)cc(O)cc2OC(c2ccc(O)c(O)c2)C1O (centres undefined) |  | 109% (inactive) | 110% (inactive) | 107% (inactive) | 108% (inactive) | 105% (inactive) |  | 119% (inactive) | 132% (inactive) | 104% (inactive) | 118% (inactive) | 106% (inactive) | 124% (inactive) | 111% (inactive) | 119% (inactive) | 107% (inactive) | 107% (inactive) |  | 126% (inactive) | 
